The nature of experiment [1]: NCI Yeast Anticancer Drug Screen. Data for the rad50 strain (AID 155).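 Note: 0% = growth of vehicle-only cultures of the same strain.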 Conditions: S. cerevisiae rad50 strain growth inhibition; at 50.0 µM; stronger effect = higher value. Summed up: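 Inhibition values express reduced yeast growth in compound-treated cultures relative to vehicle-treated controls.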
Experiment [2] can be described thus: NCI Yeast Anticancer Drug Screen. Data for the mec2-1 strain (AID 157). Conditions: S. cerevisiae mec2-1 strain, at 50.0 µM, stronger effect = higher value. Summed up: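 Compounds were applied to mec2-1 yeast cells. Their growth was then compared with that of vehicle-treated cultures to give growth inhibition.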
Experiment [3] is described as follows: NCI Yeast Anticancer Drug Screen. Data for the sgs1 mgt1 strain (AID 161).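 Note: 0% = growth of cultures given vehicle only.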 The following applies: S. cerevisiae sgs1 mgt1 strain, at 50.0 µM, stronger effect = higher value. Summed up:
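Growth of a repair-deficient yeast mutant was monitored after compound treatment and expressed as inhibition relative to vehicle-treated cultures.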

A short description of experiment [4]: NCI Yeast Anticancer Drug Screen. Data for the cln2 rad14 strain (AID 165).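 Note: 0% = growth equal to vehicle treated cultures.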 The following applies: S. cerevisiae cln2 rad14 strain, at 50.0 µM, stronger effect = higher value. Summed up:
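Strain: cln2 rad14 yeast, altered in cell cycle control and DNA damage repair. Read-out: growth inhibition vs vehicle.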

Experiment [5] in a line: NCI Yeast Anticancer Drug Screen. Data for the bub3 strain (AID 167). The following applies: S. cerevisiae bub3 mutant strain, at 50.0 µM, stronger effect = higher value. The procedure, abridged: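 Steps: expose the mutant yeast strain to compound; grow alongside vehicle-treated cultures; measure growth; express inhibition against the vehicle cultures.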
Experiment [6] in a line: NCI Yeast Anticancer Drug Screen. Data for the mlh1 rad18 strain (AID 175). The following applies: S. cerevisiae mlh1 rad18 strain growth inhibition; at 50.0 µM; stronger effect = higher value. Summed up: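 A repair-deficient yeast strain is exposed to test compound, and growth is scored relative to vehicle-treated controls.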

About 79,000 compounds went through this panel and 15% of them were active in at least one assay; those are over-represented in the sample as a whole. A number with no mark means an inactive call. Activity calls are given as the source filed them. Cut-off read from the data, not from the text of the source: active = growth inhibition above about 70%; inactive = the rest.

On to `CNc1c(C)cc(C#N)cc1C`, for which the growth inhibition in experiment [1] was 7.45%; in experiment [2], 1.25%; in experiment [3], -10.6%; in experiment [4] it was 0.2%; in experiment [5], -4.7%; in experiment [6] it was -5.4%.

With `Oc1[nH]c2ccccc2c1N=NC(=S)Nc1cccc(Cl)c1`, the growth inhibition in experiment [1] is -0.35%; in experiment [2] it was 4.4%; in experiment [3], 55.5%; in experiment [4], 35%; in experiment [5], 23.5%; in experiment [6], 15.2%.

For the molecule `CCCC1=C(CC)C(C(=O)Nc2c(C)cccc2C)=NC(S)N1` (stereo unspecified), the growth inhibition is -11.8% in experiment [1]; -15.6% in experiment [2]; 0.65% in experiment [3]; 14.5% in experiment [4]; 1.15% in experiment [5]; -19.1% in experiment [6].

With `CCC1(C#N)N=C(c2ccccc2)c2ccccc2N1C(=O)OC` (stereo unspecified), the growth inhibition in experiment [1] is 5.7%; in experiment [2], -1.9%; in experiment [3], 17.8%; in experiment [4], -28.9%; in experiment [5], -35.5%; in experiment [6], 18.1%.

As for `O=Cc1cccc2[nH]ccc12`, the growth inhibition in experiment [1] is 5.9%; in experiment [2], -7.95%; in experiment [3], 13%; in experiment [4], -4.6%; in experiment [5], 7.85%; in experiment [6] it was 3.25%.

As for `CC1(C)OC(=O)CC1CCN` (stereo unspecified), the growth inhibition in experiment [1] is -0.75%; in experiment [2], -13.5%; in experiment [3] it was -7.05%; in experiment [4], -30.9%; in experiment [5] it was 14.9%; in experiment [6], 13.2%.

Consider `COc1cc(/C=C/C(=O)OCCc2ccccc2)ccc1O`, for which the growth inhibition is 74.8% (active) in experiment [1]; 82% (active) in experiment [2]; 90.2% (active) in experiment [3]; 89% (active) in experiment [4]; 90.1% (active) in experiment [5]; 61% in experiment [6].

Consider `C=C1CCC2C(C)(CO)C(O)CCC2(C)C1CCC1=CCOC1=O` (stereo unspecified), for which the growth inhibition in experiment [1] was -22.4%; in experiment [2], -17.6%; in experiment [3] it was -3.2%; in experiment [4] it was 3.35%; in experiment [5], -4.4%; in experiment [6], -8.05%.

In the case of `COC(=O)C(CC(=O)c1ccc2ccccc2c1)OC` (stereo unspecified), the growth inhibition is -1.85% in experiment [1]; -9.1% in experiment [2]; 7.2% in experiment [3]; -76.7% in experiment [4]; 6.35% in experiment [5]; -9.55% in experiment [6].

As for `CCOC(=O)Nc1ccc(S(=O)(=O)c2ccc(Nc3ccnc4cc(Cl)ccc34)cc2)cc1`, the growth inhibition is 17.1% in experiment [1]; 10.2% in experiment [2]; 27.2% in experiment [3]; -35.8% in experiment [4]; 5.45% in experiment [5]; 47.8% in experiment [6].

As to `CCNCC(=O)Nc1ccc2c(c1)C(=O)c1ccc(NC(=O)CNCC)cc1C2=O`, the growth inhibition in experiment [1] was 20.9%; in experiment [2], 28.5%; in experiment [3], 29.2%; in experiment [4] it was -4.55%; in experiment [5], 3.85%; in experiment [6], 50.8%.

In the case of `COC(=O)c1cccc2c1cc(Br)c1ccccc12`, the growth inhibition in experiment [1] is 1.75%; in experiment [2], 11.6%; in experiment [3], 14.2%; in experiment [4], -30.4%; in experiment [5], 1.35%; in experiment [6], 16.3%.

Consider `NC(CS(N)(=O)=O)C(=O)O` (stereo unspecified), for which the growth inhibition was -6.3% in experiment [1]; -3.75% in experiment [2]; -1.05% in experiment [3]; -51.5% in experiment [4]; -3.2% in experiment [5]; 2.8% in experiment [6].

Regarding `COc1cc(C)c2cccc(C)c2n1`, the growth inhibition is 6.6% in experiment [1]; 3.85% in experiment [2]; -0.4% in experiment [3]; -32.2% in experiment [4]; -8.8% in experiment [5]; 8.7% in experiment [6].

With `O=C1C=C(C2OC(CI)C(O)C2O)C(=O)N1` (stereo unspecified), the growth inhibition in experiment [1] is -0.45%; in experiment [2], 23.1%; in experiment [3], 11.5%; in experiment [4] it was -14.4%; in experiment [5] it was 23.2%; in experiment [6] it was -2.05%.

Consider `O=C(c1ccccc1)c1ccccc1NCC(O)COc1cccc2ccccc12` (stereo unspecified), for which the growth inhibition is -7.5% in experiment [1]; -19.9% in experiment [2]; -21.9% in experiment [3]; -13.8% in experiment [4]; 5.55% in experiment [5]; -4.2% in experiment [6].

With `CNC(=O)OCc1c(-c2ccccc2)c(-c2ccccc2)n(C)c1COC(=O)NC`, the growth inhibition in experiment [1] was 37.6%; in experiment [2], 22.5%; in experiment [3] it was 51.7%; in experiment [4], 15.8%; in experiment [5] it was 33.2%; in experiment [6] it was 87.8% (active).

As to `COc1cccc(NC(=O)N/C(=C/c2ccc(N(CCC#N)CCC#N)cc2)NC(=O)c2cc([N+](=O)[O-])ccc2Cl)c1`, the growth inhibition in experiment [1] is 30.8%; in experiment [2], 16%; in experiment [3] it was -3.15%; in experiment [4] it was -10.1%; in experiment [5], -6.8%; in experiment [6], 36.5%.

As for `[C-]#[N+]C(=C\c1ccc(O)cc1)/C(=C/c1ccc(O)cc1)[N+]#[C-]`, the growth inhibition in experiment [1] is 97.8% (active); in experiment [2], 98% (active); in experiment [3], 97.8% (active); in experiment [4] it was 96% (active); in experiment [5], 98.1% (active); in experiment [6], 98.2% (active).

With `CCCCN(CCCC)CCCCCCCCCCCO`, the growth inhibition in experiment [1] was 38.7%; in experiment [2], -8.35%; in experiment [3], 34.5%; in experiment [4], -22.9%; in experiment [5], 30.8%; in experiment [6], 27.6%.

For the molecule `NC(CCCCC(N)C(=O)c1ccccc1)C(=O)c1ccccc1` (stereo unspecified), the growth inhibition in experiment [1] was -11.9%; in experiment [2], -7.45%; in experiment [3] it was -4.85%; in experiment [4], -15.9%; in experiment [5], 1.55%; in experiment [6] it was 3.25%.

Values taken from PubChem BioAssay (NCI).
